Laboratory results from PubChem BioAssay AID493170 (National Center for Advancing Translational Sciences (NCATS), 2011).
Records with an inconclusive call do not appear. Entries that show only a call come without a potency. Active and inactive are the calls of the source. Calls follow the shape of the dose curve; as a rule, active = well fitted inhibition curve with a large enough effect; inconclusive = small, poorly fitted or top-dose-only effect, or effect the other way; inactive = flat fitted curve, though single readings scatter.

Each compound was assayed against Ubiquitin carboxyl-terminal hydrolase 2 (Homo sapiens) (UniProt O75604) (assay: Ub-rhodamine 110 based assay for inhibitors Ubiquitin-specific Protease USP2a). Conditions: USP2a Ub-rhodamine110 cleavage, fluorescence; series mostly up to 38.3 µM.
Ubiquitin carboxyl-terminal hydrolase 2 (Homo sapiens), sequence (O75604 whole entry, looked up): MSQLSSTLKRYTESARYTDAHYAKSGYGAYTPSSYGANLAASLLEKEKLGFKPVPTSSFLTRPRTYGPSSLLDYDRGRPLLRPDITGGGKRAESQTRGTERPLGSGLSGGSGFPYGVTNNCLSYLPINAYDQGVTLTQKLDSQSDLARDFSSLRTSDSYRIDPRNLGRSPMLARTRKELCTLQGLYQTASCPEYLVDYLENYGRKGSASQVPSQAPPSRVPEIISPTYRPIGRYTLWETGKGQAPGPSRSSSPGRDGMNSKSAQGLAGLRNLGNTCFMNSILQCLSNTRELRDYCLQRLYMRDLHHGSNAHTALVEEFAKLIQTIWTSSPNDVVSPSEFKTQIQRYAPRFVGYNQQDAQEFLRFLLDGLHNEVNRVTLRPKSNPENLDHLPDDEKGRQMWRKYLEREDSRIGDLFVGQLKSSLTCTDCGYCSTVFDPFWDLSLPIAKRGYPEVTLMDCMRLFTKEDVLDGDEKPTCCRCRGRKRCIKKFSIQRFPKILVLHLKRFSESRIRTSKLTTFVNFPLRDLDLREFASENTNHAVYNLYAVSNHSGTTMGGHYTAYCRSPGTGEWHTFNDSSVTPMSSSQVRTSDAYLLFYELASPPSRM
Summary of the method: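 5 nM USP2a preincubated with compounds for 30 min at RT in 20 mM Tris-HCl pH 8.0, 2 mM CaCl2, 2 mM beta-mercaptoethanol, 0.05% CHAPS. Cleavage of 150 nM Ub-rhodamine 110 read kinetically (Ex 485/Em 531) for 7 min.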
Also: nearly all actives have a fitted effect of over 50% in size.
Potency is read from the fitted curve at half-maximal effect.

For `O=C(c1cccc(F)c1)N1CCN(S(=O)(=O)c2ccccc2)CC1`, which Potency is on record?
Its Potency is “inactive”.

For `COc1ccc(CC(=O)c2ccccc2C(=O)O)cc1`, which Potency is on record?
The Potency was “inactive”.

With `COc1ccc(/C=C2\SC(=O)N(CC(=O)Nc3cccc(C)c3)C2=O)cc1O` as the compound, how does the Potency read?
The Potency was 8.91 µM (active).

Which Potency does the source give for `Cn1c(=O)[nH]c(=O)c2c1nc(NCc1ccccc1)n2CCCc1ccccc1` here?
The Potency was “inactive”.

With `Cc1ccc(S(=O)(=O)Nc2ccccc2-c2ccccc2NS(=O)(=O)c2ccc(C)cc2)cc1` as the compound, how does the Potency read?
Its Potency is 8.91 µM (active).

How did the Potency turn out when `O=C(/C(=N/N=C/c1ccc(O)c(O)c1O)c1ccccc1)c1ccccc1` was run?
Its Potency is 2.51 µM (active).

How did the Potency turn out when `Cc1cc(C)c2c(N=CN(C)C)c(C(=O)N3CCN(c4ncccn4)CC3)sc2n1` was run?
The Potency was “inactive”.

How did the Potency turn out when `Cc1cc(C)n2cc(CSc3nnnn3-c3ccccc3C)nc2n1` was run?
Its Potency is “inactive”.

With `Cc1cccc(N2CCN(C(=O)CCc3nc4ccccc4[nH]3)CC2C)c1` (stereo not drawn) as the compound, how does the Potency read?
Its Potency is “inactive”.

Which Potency does the source give for `O=C(/C=C1\NC2(CCCC2)Cc2ccccc21)C(=O)N/N=C/c1ccc(O)c(O)c1` here?
Its Potency is 7.94 µM (active).

How did the Potency turn out when `O=C(Nc1cccc(S(=O)(=O)N2CCCC2)c1)c1cncc(Br)c1` was run?
The Potency was “inactive”.

How did the Potency turn out when `Cc1ccc(C2=NC(=O)/C(=C/c3cc(O)c(O)c(Br)c3)S2)cc1` was run?
Its Potency is 1.58 µM (active).

With `O=C(Nc1ccccc1)Nc1snnc1C(=O)Nc1cccc(O)c1` as the compound, how does the Potency read?
Its Potency is 10 µM (active).

Which Potency does the source give for `O=C(c1ccc([N+](=O)[O-])cc1)N(Cc1ccc(Cl)cc1)N1C(=O)CCCC1=O` here?
The Potency was “inactive”.

How did the Potency turn out when `COc1ccc(S(=O)(=O)N(C)CC(=O)Nc2cccc(C(C)=O)c2)cc1Cl` was run?
Its Potency is “inactive”.

With `CC(C)C(=O)N=c1sc2cc(F)cc(F)c2n1C` as the compound, how does the Potency read?
The Potency was “inactive”.

For `CC(OC(=O)CN(C)S(=O)(=O)c1ccc(Cl)cc1)C(=O)Nc1ccc(N2CCOCC2)cc1` (stereo not drawn), which Potency is on record?
The Potency was “inactive”.

With `O=C(CNC(=O)C1CCCCC1)NC1=NCCS1` as the compound, how does the Potency read?
The Potency was “inactive”.

With `COc1ccc(/C=N\NC(=O)c2cc(O)c(O)c(O)c2)cc1COc1ccc(C(=O)OCC(C)C)cc1` as the compound, how does the Potency read?
Its Potency is 2.82 µM (active).

Which Potency does the source give for `COc1ccc(C(=O)C[N+]2(C)CCOCC2)cc1` here?
Its Potency is “inactive”.

`CCC(C(=O)Nc1nnc(-c2ccco2)s1)c1ccccc1` (stereo not drawn) was tested. Which Potency did it give?
Its Potency is “inactive”.

For `Cc1ccc2oc(=O)c3cnn(CC(=O)NCCCOC(C)C)c3c2c1`, which Potency is on record?
Its Potency is “inactive”.

`CC(C)Cn1c(SCC(N)=O)nnc1-c1cccc(S(=O)(=O)N2CCOCC2)c1` was tested. Which Potency did it give?
The Potency was “inactive”.
